Results as given in PubChem BioAssay.
Records with an inconclusive call do not appear. The source made the active and inactive calls. The limit is not given here; nearly all actives have AC50 up to about 30 µM.

experiment: SU-DIPG-VI glioma cell viability, MIPE4.0 library, CellTiter-Glo luminescence, qHTS (AID 1347066); conditions: CellTiter-Glo ATP luminescence;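 also: cells exposed to compound for 48 hours before readout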

Compound	outcome	AC50
C/C(=C\C(=O)Nc1ccccc1C(=O)O)c1ccc2ccccc2c1	inactive	–
O=C(O)C1=NC(C(=O)O)CC(/C=C/N2c3cc(O)c(OC4OC(CO)C(O)C(O)C4O)cc3CC2C(=O)O)=C1 (stereo not given)	inactive	–
CC(=O)N1CCN(c2ccc(OCc3nn(C)c(C)c3-c3cccc4c(CCCOc5cccc6ccccc56)c(C(=O)O)n(Cc5cccnc5)c34)cc2)CC1	–	1.48 µM (active)
CC1COC2(CCN(c3nc(=O)c4cc(C(F)(F)F)cc([N+](=O)[O-])c4s3)CC2)O1 (stereo not given)	inactive	–
CN(C)c1nc(Cc2ccc(NC(=O)c3ccc(C(F)(F)F)cc3)cc2)nc(N(C)C)c1CC(=O)O	inactive	–
CN1[C@@H]2CC(OC(=O)[C@@H](CO)c3ccccc3)C[C@H]1[C@H]1O[C@H]12 (stereo not given in full)	inactive	–
CO/N=C(/C(=O)N[C@@H]1C(=O)N2C(C(=O)O)=C(Cn3ccc(=N)n3CCO)CS[C@H]12)c1csc(N)n1	inactive	–
Nc1nc(F)nc2c1ncn2[C@@H]1O[C@H](CO)[C@@H](O)[C@H]1O	–	0.833 µM (active)
C=C1/C(=C\C=C2/CCC[C@]3(C)[C@@H]([C@H](C)/C=C/[C@H](C)C(C)C)CC[C@@H]23)C[C@@H](O)C[C@@H]1O	–	23.5 µM (active)
CC(C)(O)Cn1c(NC(=O)c2ccc(-c3cn[nH]c3)s2)nc2cc(CN3CCOCC3)ccc21	–	2.64 µM (active)
CC(C)(C)OC(=O)N[C@H]1CCCCC/C=C\[C@@H]2C[C@@]2(C(=O)NS(=O)(=O)C2CC2)NC(=O)[C@@H]2C[C@@H](OC(=O)N3Cc4cccc(F)c4C3)CN2C1=O	inactive	–
CC(NCc1ccc2c(c1)nc(NC(=O)c1ccc(-c3cn[nH]c3)s1)n2CC(C)(C)O)C(C)(C)C (stereo not given)	–	5.9 µM (active)
O=C(NNC(=O)c1ccc(CNS(=O)(=O)c2ccc(F)c(Cl)c2)cc1)c1ccccc1	inactive	–
Nc1nc(=O)n([C@H]2CSC(CO)O2)cc1F (stereo not given in full)	inactive	–
C=C1C[C@@]2(O)O[C@@]3(C[C@H]2C(C)C)[C@@H](C)CC[C@@H]13	inactive	–
OC[C@H]1O[C@@H](OCCc2ccc(O)cc2)[C@H](O)[C@@H](O)[C@@H]1O	inactive	–
CC[C@H]1OC(=O)[C@H](C)[C@@H](O[C@H]2C[C@@](C)(OC)[C@@H](O)[C@H](C)O2)[C@H](C)[C@@H](O[C@@H]2O[C@@H](C)C[C@H](N(C)C)[C@H]2O)[C@](C)(O)C[C@@H](C)C(=O)[C@H](C)[C@@H](O)[C@]1(C)O	inactive	–
Cc1ccnc(NS(=O)(=O)c2ccc(NC(=O)Nc3ccc(S(=O)(=O)Nc4nccc(C)n4)cc3)cc2)n1	inactive	–

Compound	outcome	AC50
CC(C)(C)COc1ccc(-n2cc(C(=O)O)cn2)cc1C#N	inactive	–
Nc1n[nH]c2nnc(-c3c(-c4ccccc4)nn4ccccc34)cc12	–	2.96 µM (active)
CCC(CC)[C@H](NC(C)=O)[C@@H]1[C@H](O)[C@@H](C(=O)O)C[C@H]1N=C(N)N	inactive	–
c1nc2nc(Nc3ccc(N4CCOCC4)cc3)nc(NC3CCCCC3)c2[nH]1	–	8.33 µM (active)
CCC(C)CCCCC(=O)N[C@@H](CCN)C(=O)NC(C(=O)N[C@H](CCN)C(=O)N[C@@H]1CCNC(=O)C([C@@H](C)O)NC(=O)[C@@H](CCN)NC(=O)[C@@H](CCN)NC(=O)[C@@H](CC(C)C)NC(=O)[C@H](Cc2ccccc2)NC(=O)[C@H](CCN)NC1=O)[C@@H](C)O (stereo not given in full)	inactive	–
Nc1ccn([C@H]2CS[C@@H](CO)O2)c(=O)n1	inactive	–
NC1CCC(Nc2nc(Nc3ccc(C(=O)N4CCCCC4)cc3)c3ncn(-c4cccc(F)c4)c3n2)CC1 (stereo not given)	inactive	–
N#CC(=C(O)c1ccc(Cl)cc1Cl)c1nc2cc(Cl)ccc2c(=O)[nH]1	inactive	–
Cc1cnn(C)c1C(=O)Nc1cc(Nc2ccc3c(/C=C/c4ccccn4)n[nH]c3c2)ccc1F	–	18.7 µM (active)
COC1=C2C[C@@H](C)C[C@H](OC)[C@H](O)[C@@H](C)/C=C(\C)[C@H](OC(N)=O)[C@@H](OC)/C=C/C=C(\C)C(=O)NC(=CC1=O)C2=O	–	2.35 µM (active)
CNC(=O)c1ccc(Nc2cc(Nc3ccccc3S(=O)(=O)C(C)C)c3cc[nH]c3n2)nc1	–	16.6 µM (active)
COc1ccc(CC2SC(=O)NC2=O)cc1C(=O)NCc1ccc(C(F)(F)F)cc1 (stereo not given)	inactive	–
Cc1nc2c([nH]1)CCN(C(=O)c1ccc(NC(=O)c3ccccc3-c3ccccc3)cc1)c1ccccc1-2	inactive	–
O=C(C=CC#Cc1cccc(NS(=O)(=O)c2ccccc2)c1)NO	–	18.7 µM (active)
Nc1ncnc2c1ncn2[C@@H]1O[C@@H](CO)[C@H](O)[C@@H]1O	inactive	–
C[C@H](NCc1ccc2c(c1)nc(NC(=O)c1ccc(-c3cn[nH]c3)s1)n2CCc1ccccc1)C(C)(C)C	–	5.26 µM (active)
CC(C)C(=O)Oc1ccc(CO)cc1[C@H](CCN(C(C)C)C(C)C)c1ccccc1	inactive	–
